A selection: hits, their analogues and other compounds. The true share with any hit is near 3.6%.
GDH-TPI inh: GDH-TPI coupling enzyme inhibitors, primary screen, artefact control for M. tuberculosis FBA inhibitor project, biochemical, absorbance, full deck | hit rate 1.2% among 360,000 | inhibition, % at 4.8 µM | GDH-TPI coupled enzyme counterscreen, NADH absorbance; in the data active = inhibition above about 30%;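 note: 0% = DMSO wells and 100% = wells lacking the enzyme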
Mtb betalactam: beta-lactam sensitization of Mtb H37Rv, H37Rv; M. tuberculosis H37Rv growth with meropenem, percent inhibition; inhibition, % at 25 µM; hit rate 0.27% among 330,000; AID 434955, 2010; call rule not given here;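 note: growth measured after seven days incubation then overnight dye step; 0% = bacteria only wells and 100% = bacteria with antibiotic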
FBA Mtb inh: Mtb FBA enzyme inhibitors, primary screen, biochemical, fluorescence, strain H37Rv. AID 588726, 2011. hit rate 2.3% among 360,000. inhibition, % at 1 µM. purified M. tuberculosis FBA, fluorescence read-out; in the data active = inhibition above about 27%;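 note: 0% = vehicle and 100% = reference inhibitor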
Target sequence (P9WQA3 whole entry, looked up): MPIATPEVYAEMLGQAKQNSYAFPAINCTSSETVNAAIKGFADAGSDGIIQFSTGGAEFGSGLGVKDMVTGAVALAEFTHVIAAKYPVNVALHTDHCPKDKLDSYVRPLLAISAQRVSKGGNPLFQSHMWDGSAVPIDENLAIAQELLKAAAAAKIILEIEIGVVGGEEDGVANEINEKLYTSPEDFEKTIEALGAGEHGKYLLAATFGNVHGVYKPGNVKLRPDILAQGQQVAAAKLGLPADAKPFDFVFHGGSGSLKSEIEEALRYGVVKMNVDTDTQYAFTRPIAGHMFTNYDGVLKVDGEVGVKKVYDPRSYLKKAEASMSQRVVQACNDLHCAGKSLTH
DUSP3 inh: VHR1 phosphatase inhibitors, primary screen, biochemical, absorbance, uHTS | recombinant VHR phosphatase, pNPP absorbance | hit rate 0.52% among 290,000 | AID 1654, 2009 | inhibition, % at 13.3 µM | Dual specificity protein phosphatase 3 (Homo sapiens), P51452; in the data active = inhibition above about 50%
Mtb hypoxia inh: PubChem AID 1159583. M. tuberculosis hypoxia-regulated fluorescent reporter, fluorescence. hit rate 0.1% among 300,000. fluorescence inhibition, % (concentration not given with the values); in the data active = fluorescence inhibition mostly above about 23%, no sharp cut-off; inactive = mostly below about 17%
The depositor's hits bear a star.

For COc1ccc(CCNc2oc(-c3ccccc3OC)nc2C#N)cc1 the results were GDH-TPI inh 18, Mtb betalactam 1, FBA Mtb inh active, DUSP3 inh 8 and Mtb hypoxia inh 10.
For CC1=CN2C(=NC(=O)CC2(C)C(=O)N(CC(=O)NC2CCCC2)c2ccccc2C)C=C1 (stereo unspecified) the results were GDH-TPI inh -4, Mtb betalactam 7, FBA Mtb inh 147*, DUSP3 inh 9 and Mtb hypoxia inh 9.
`COc1cc(OC)c(OC)cc1C=NNc1ncnc2c1[nH]c1ccccc12` gave Mtb hypoxia inh -3.
Oc1ccc(/C=N/N=C/c2ccc(O)cc2)cc1 was read as GDH-TPI inh 31*, Mtb betalactam -2, FBA Mtb inh 0 and DUSP3 inh 23.
For CCN(C(=O)COC(=O)c1ccccc1NCCO)C1CCS(=O)(=O)C1 (stereo unspecified) the results were GDH-TPI inh 3, Mtb betalactam 0, FBA Mtb inh 129* and Mtb hypoxia inh 9.
For COC(=O)C1=C(c2ccc(S(C)(=O)=O)cc2)CC2CCC1N2C(=O)NCc1cccc2ccccc12 (stereo unspecified) the results were Mtb hypoxia inh 4.
For COc1cccc(NC(=O)C2CCCN2S(=O)(=O)c2cccc3cccnc23)c1 (stereo unspecified) the results were Mtb hypoxia inh 8.
O=C(C=Cc1cccs1)N1CCC2(CC1)Oc1ccc(Cl)cc1C(=O)C21CC(c2ccc(Cl)cc2)=NO1 (stereo unspecified) was read as Mtb hypoxia inh 5.
Screening Cc1ccc(S(=O)(=O)c2c(C)nn(C(C)(C)C)c2OC(=O)c2ccco2)cc1 returned GDH-TPI inh 3, Mtb betalactam 4, FBA Mtb inh 189* and DUSP3 inh 14.
For Cc1ccc2cc3cc(C(=O)NCCCN4CCCC4)oc3nc2c1 the results were GDH-TPI inh 38*, Mtb betalactam 4, FBA Mtb inh 127*, DUSP3 inh 7 and Mtb hypoxia inh 8.
`Nc1sc(-c2ccccc2)cc1C(=O)NN=Cc1ccc(Cl)cc1` gave Mtb hypoxia inh 9.
Cc1cc(=O)oc2cc(OC(=O)CCN3C(=O)c4ccccc4C3=O)ccc12 was read as GDH-TPI inh 6, Mtb betalactam 48, FBA Mtb inh active, DUSP3 inh -6 and Mtb hypoxia inh 0.
Cc1cc(C)c2sc(C)[n+](CCCS(=O)(=O)[O-])c2c1 was read as GDH-TPI inh 0, Mtb betalactam 2, FBA Mtb inh 6, DUSP3 inh 48 and Mtb hypoxia inh 0.
For CC(=O)c1c(C)[nH]c(C(=O)OCc2ccccc2)c1C the results were GDH-TPI inh 2, Mtb betalactam -2, FBA Mtb inh 6, DUSP3 inh -8 and Mtb hypoxia inh 5.
Screening Oc1ccc(N=Cc2ccc(O)c(O)c2)cc1 returned GDH-TPI inh 16, Mtb betalactam -6, FBA Mtb inh -6, DUSP3 inh 13 and Mtb hypoxia inh 11.
`COc1ccc(C=NS(=O)(=O)CCc2ccccc2)c(OC)c1` gave Mtb hypoxia inh 6.
`CSc1nncc(C(C)=NNc2ccccc2)n1` gave Mtb hypoxia inh 15.
CCN(CC)c1ccc2c(-c3ccc(S(=O)(=O)O)cc3S(=O)(=O)[O-])c3ccc(=[N+](CC)CC)cc-3oc2c1 was read as GDH-TPI inh 15, Mtb betalactam -20, FBA Mtb inh 0, DUSP3 inh 31 and Mtb hypoxia inh 39*.
For COc1cc2c(cc1OC)C(=O)N1C3c4cc(C)ccc4OCC3C(c3ccccc3)[C@]1(C)C(=O)N2 (stereo partly specified) the results were Mtb hypoxia inh 0.
For Cc1ccc2c(CN3CCCCC3)cc(=O)oc2c1 the results were GDH-TPI inh 6, Mtb betalactam 3, FBA Mtb inh 3, DUSP3 inh 16 and Mtb hypoxia inh 10.
`COCCOC(=O)c1c(N)n(Cc2ccccc2)c2nc3ccccc3nc12` gave GDH-TPI inh 6, Mtb betalactam 6, FBA Mtb inh active and DUSP3 inh 20.
`C[C@H](NC(=O)[C@@H]1Cc2ccccc2CN1)C(=O)NC1CCCCC1` gave GDH-TPI inh 9, Mtb betalactam -8, FBA Mtb inh 2, DUSP3 inh 53* and Mtb hypoxia inh 1.
For COc1cccc(-c2nnc(NC(=O)c3cccs3)s2)c1 the results were GDH-TPI inh 35*, Mtb betalactam -6, FBA Mtb inh 2, DUSP3 inh 17 and Mtb hypoxia inh 3.

High-throughput results from PubChem BioAssay.
